Measured values from PubChem BioAssay (Tox21).
Values joined by “and” are separate entries in the source; they are usually repeats but may differ in a detail not shown here. Equal values may be shown once. Records with an inconclusive call do not appear. Where a structure was tested more than once in an assay, its records may differ in their call. Active and inactive are the calls of the source. Unless noted, calls follow the shape of the dose curve; as a rule, active = well fitted curve in the direction sought with a large enough effect in the repeat runs; inconclusive = weak or mixed curves; inactive = no such curve, though single readings can be large; an effect the other way counts as inactive or inconclusive.

What was measured:
[1] = qHTS assay to identify small molecule agonists of the estrogen receptor alpha (ER-alpha) signaling pathway in the presence of an antagonist - cell viability counter screen (AID 1259386);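 also: series mostly up to about 92 µM; cells exposed to compounds for 22 h at 37 °C before the viability read; nearly all actives have a fitted effect of over 30% in size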
How it was run: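 Using estrogen-depleted VM7Luc4E2 cells, the 15-concentration compound series was applied together with 10.0nM ICI-182,780 and incubated 22hr at 37C/5% CO2. Cell viability was then scored by CellTiter-Fluor.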

[2] = biological target: Progesterone receptor (Homo sapiens) (UniProt P06401); assay: qHTS assay to identify small molecule agonists of the progesterone receptor (PR) signaling pathway (AID 1346784; calls by dose curve; also: nearly all actives have a fitted effect of over 30% in size)
Sequence of Progesterone receptor (Homo sapiens) (P06401 whole entry, looked up): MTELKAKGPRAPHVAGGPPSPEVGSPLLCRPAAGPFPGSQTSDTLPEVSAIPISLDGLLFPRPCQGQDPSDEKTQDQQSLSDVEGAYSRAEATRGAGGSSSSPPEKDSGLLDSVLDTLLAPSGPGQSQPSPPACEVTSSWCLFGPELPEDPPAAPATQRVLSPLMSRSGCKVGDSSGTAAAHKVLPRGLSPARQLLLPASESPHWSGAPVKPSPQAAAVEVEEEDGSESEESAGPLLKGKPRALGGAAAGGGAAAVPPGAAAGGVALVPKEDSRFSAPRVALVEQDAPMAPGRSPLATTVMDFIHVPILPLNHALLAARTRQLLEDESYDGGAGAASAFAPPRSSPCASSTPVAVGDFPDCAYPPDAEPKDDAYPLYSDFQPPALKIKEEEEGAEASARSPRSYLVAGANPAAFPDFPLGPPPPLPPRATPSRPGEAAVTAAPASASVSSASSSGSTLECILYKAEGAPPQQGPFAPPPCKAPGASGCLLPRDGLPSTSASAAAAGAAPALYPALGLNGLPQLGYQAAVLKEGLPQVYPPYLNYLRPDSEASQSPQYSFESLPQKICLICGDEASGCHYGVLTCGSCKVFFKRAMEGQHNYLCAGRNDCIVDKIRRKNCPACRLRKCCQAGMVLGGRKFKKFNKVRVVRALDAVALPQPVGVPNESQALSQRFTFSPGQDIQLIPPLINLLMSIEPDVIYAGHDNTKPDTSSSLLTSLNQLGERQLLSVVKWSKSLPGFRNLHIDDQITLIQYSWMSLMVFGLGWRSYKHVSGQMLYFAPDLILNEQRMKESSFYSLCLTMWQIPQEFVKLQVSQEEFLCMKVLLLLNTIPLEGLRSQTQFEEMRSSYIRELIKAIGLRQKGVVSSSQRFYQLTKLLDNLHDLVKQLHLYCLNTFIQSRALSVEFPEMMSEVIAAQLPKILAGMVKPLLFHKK
How it was run: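 PR-UAS-bla HEK 293T cells carrying a UAS-driven beta-lactamase reporter were seeded in medium with 2% charcoal-stripped FBS, preincubated 6 hr at 37C, then exposed to compounds in DMSO for 16 hr; agonism was read by LiveBLAzer B/G FRET fluorescence.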

[3] = biological target: Progesterone receptor (Homo sapiens) (UniProt P06401); assay: qHTS assay to identify small molecule antagonists of the progesterone receptor (PR) signaling pathway (AID 1346795; active = well fitted inhibition curve with a large enough effect in the signal ratio in the repeat runs, not every such curve was filed as active; the % refers to the signal ratio; also: potency is read from the fitted curve at half-maximal effect)
How it was run: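 PR-UAS-bla HEK293T cells carrying a UAS-driven beta-lactamase reporter were plated in medium with 2% charcoal-stripped FBS and rested 6 hr at 37C. Compounds were added with 1 nM R5020 (final) for 16 hr, then FRET substrate loaded 2 hr at room temperature.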

[4] = qHTS assay to identify small molecule antagonists of the progesterone receptor (PR) signaling pathway - cell viability counter screen (AID 1346798); also: series mostly up to about 92 µM; nearly all actives have a fitted effect of over 50% in size
How it was run: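 PR-UAS-bla HEK293T cells in medium with 2% charcoal-stripped FBS were treated with compounds plus R5020 for 16 hr at 37C. Cell viability was then read by CellTiter-Glo luminescence after 30 min at room temperature in the same wells.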

[5] = qHTS assay to identify small molecule agonists of the progesterone receptor (PR) signaling pathway - cell viability counter screen (AID 1346799; calls by dose curve; also: nearly all actives have a fitted effect of over 45% in size)
How it was run: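 PR-UAS-bla HEK293T cells, 3,000 per well in medium with 2% charcoal-stripped FBS, were preincubated 6 hr at 37C, then exposed to compounds for 16 hr; viability was read as CellTiter-Glo luminescence after 30 min at room temperature.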

[6] = qHTS assay to identify small molecule antagonists of the TGF-beta/Smad signaling pathway - cell viability counter screen (AID 1346824); also: nearly all actives have a fitted effect of over 50% in size
How it was run: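 SBE-bla HEK 293T cells, incubated overnight, then compound plus 0.25 ng/mL TGF-beta1 (stock added) for 5 hr at 37 C. Viability was read in the same wells by CellTiter-Glo luminescence after 30 min at room temperature.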

[7] = qHTS assay to identify small molecule agonists of the TGF-beta/Smad signaling pathway - cell viability counter screen (AID 1346829); also: top concentration of the series differs between compounds; nearly all actives have a fitted effect of over 45% in size
How it was run: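 Here the cytotoxicity of library compounds is measured in SBE-bla HEK 293T cells treated for 5 hr, using CellTiter-Glo added to wells already read for the beta-lactamase reporter.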

[8] = qHTS assay to identify small molecule agonists of the TGF-beta/Smad signaling pathway (AID 1346859; active = well fitted activation curve with a large enough effect in the signal ratio in the repeat runs, not every such curve was filed as active; the % refers to the signal ratio; also: series mostly up to about 77 µM)
How it was run: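 HEK 293T cells stably carrying a beta-lactamase reporter driven by the Smad binding element were seeded overnight, exposed to DMSO-dissolved compounds for 5 hr at 37 C, 5% CO2, then loaded with FRET substrate for 2 hr at room temperature.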

[9] = biological target: Thyrotropin-releasing hormone receptor (Homo sapiens) (UniProt P34981); assay: qHTS assay to identify small molecule antagonists of the thyrotropin-releasing hormone receptor (TRHR) signaling pathway (AID 1346877; active = well fitted inhibition curve with a large enough effect in the repeat runs, not every such curve was filed as active; also: series mostly up to about 51 µM)
Sequence of Thyrotropin-releasing hormone receptor (Homo sapiens) (P34981 whole entry, looked up): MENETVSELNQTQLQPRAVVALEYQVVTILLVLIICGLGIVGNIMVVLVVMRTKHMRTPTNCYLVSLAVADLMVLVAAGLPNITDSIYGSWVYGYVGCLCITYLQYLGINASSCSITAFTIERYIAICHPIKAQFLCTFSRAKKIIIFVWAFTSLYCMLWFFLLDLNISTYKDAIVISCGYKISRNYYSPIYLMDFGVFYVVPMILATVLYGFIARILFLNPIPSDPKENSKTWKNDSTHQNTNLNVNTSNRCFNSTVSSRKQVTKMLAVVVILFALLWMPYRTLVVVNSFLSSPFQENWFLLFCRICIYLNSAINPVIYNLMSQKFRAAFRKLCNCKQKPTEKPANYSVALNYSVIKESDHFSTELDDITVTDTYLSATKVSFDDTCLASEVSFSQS
How it was run: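 Calcium signal in dye-loaded TRHR/HEK293 cells; compounds added 5 min before TRH (1 nM final); fluorescence monitored 3 min at 1 s steps.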

[10] = biological target: Thyrotropin-releasing hormone receptor (Homo sapiens) (UniProt P34981); assay: qHTS assay to identify small molecule agonists of the thyrotropin-releasing hormone receptor (TRHR) signaling pathway (AID 1346891; calls by dose curve; also: series mostly up to about 58 µM)
How it was run: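 TRHR-expressing HEK293 cells were plated 18 h at 37 °C/5% CO2, loaded with calcium dye 2 h at 37 °C, then given compound in DMSO; fluorescence was read kinetically for 3 min at 1 s intervals.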

[11] = Human pregnane X receptor (PXR) small molecule agonists, qHTS cell viability counter screen (AID 1346977); also: nearly all actives have a fitted effect of over 50% in size
How it was run: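 PXR-Luc HepG2 cells in medium with 5% charcoal-stripped FBS were pre-incubated 5hr, then exposed to compounds for 24hr at 37C. Viability was read in the same wells by CellTiter-Fluor fluorescence, reagent added after 23hr with a 1hr incubation.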

[12] = Caspase-3/7 induction in HepG2 cells by small molecules, qHTS assay (AID 1346978); also: nearly all actives have a fitted effect of over 15% in size
How it was run: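 Wild-type HepG2 cells, 2,000/well, settled 5 hr at 37 C and 5% CO2, then compound-treated for 17 hr; caspase-3/7 activity read by luminescent Caspase-Glo 3/7 after 30 min at room temperature.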

[13] = Caspase-3/7 induction in CHO-K1 cells by small molecules, qHTS cell viability counter screen (AID 1346979); also: nearly all actives have a fitted effect of over 35% in size
How it was run: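 Wild-type CHO-K1 cells were seeded at 1,500 per well, rested 5hr at 37 C, then exposed to compounds in DMSO. After 16hr, CellTiter-Fluor reagent was added and fluorescence read 1hr later as the viability measure.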

[14] = Caspase-3/7 induction in CHO-K1 cells by small molecules, qHTS assay (AID 1346980); also: nearly all actives have a fitted effect of over 15% in size
How it was run: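 Wild-type CHO-K1 cells exposed to compounds for 17hr at 37 C, 5% CO2. Caspase-3/7 activity then measured by Caspase-Glo 3/7 luminescence after 30min at room temperature.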

[15] = Caspase-3/7 induction in HepG2 cells by small molecules, qHTS cell viability counter screen (AID 1346981); also: series mostly up to about 92 µM; nearly all actives have a fitted effect of over 30% in size
How it was run: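 After a 5-hr attachment period at 37 C and 5% CO2, wild-type HepG2 cells received compounds in DMSO. Sixteen hours later CellTiter-Fluor was dispensed and the fluorescent signal quantified after a further hour.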

[16] = biological target: Nuclear receptor subfamily 1 group I member 2 (Homo sapiens) (UniProt O75469); assay: Human pregnane X receptor (PXR) small molecule agonists, qHTS assay (AID 1346982); also: nearly all actives have a fitted effect of over 35% in size
Sequence of Nuclear receptor subfamily 1 group I member 2 (Homo sapiens) (O75469 whole entry, looked up): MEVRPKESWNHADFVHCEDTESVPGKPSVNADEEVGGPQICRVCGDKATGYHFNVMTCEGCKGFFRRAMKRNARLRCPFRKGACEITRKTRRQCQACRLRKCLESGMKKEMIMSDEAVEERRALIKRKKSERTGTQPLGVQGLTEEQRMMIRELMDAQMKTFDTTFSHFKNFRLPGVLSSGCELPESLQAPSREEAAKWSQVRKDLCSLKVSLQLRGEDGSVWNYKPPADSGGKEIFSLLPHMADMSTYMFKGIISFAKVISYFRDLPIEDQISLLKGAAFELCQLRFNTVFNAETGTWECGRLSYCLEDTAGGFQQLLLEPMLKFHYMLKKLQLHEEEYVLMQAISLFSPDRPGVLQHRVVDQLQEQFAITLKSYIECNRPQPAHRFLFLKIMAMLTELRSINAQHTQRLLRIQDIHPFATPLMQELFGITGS
How it was run: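 Tox21 qHTS; PXR-Luc HepG2; compounds pinned from DMSO; 24 hr, 37 C; ONE-Glo luciferase detection, 30 min room temperature.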

[17] = biological target: Nuclear receptor subfamily 1 group I member 2 (Rattus norvegicus) (UniProt Q9R1A7); assay: Rat pregnane X receptor (rPXR) activation by small molecules, qHTS assay (AID 1346983); conditions: rPXR luciferase reporter cells, One-Glo luminescence, 24 h; stronger effect = higher value; also: nearly all actives have a fitted effect of over 20% in size
Sequence of Nuclear receptor subfamily 1 group I member 2 (Rattus norvegicus) (Q9R1A7 whole entry, looked up): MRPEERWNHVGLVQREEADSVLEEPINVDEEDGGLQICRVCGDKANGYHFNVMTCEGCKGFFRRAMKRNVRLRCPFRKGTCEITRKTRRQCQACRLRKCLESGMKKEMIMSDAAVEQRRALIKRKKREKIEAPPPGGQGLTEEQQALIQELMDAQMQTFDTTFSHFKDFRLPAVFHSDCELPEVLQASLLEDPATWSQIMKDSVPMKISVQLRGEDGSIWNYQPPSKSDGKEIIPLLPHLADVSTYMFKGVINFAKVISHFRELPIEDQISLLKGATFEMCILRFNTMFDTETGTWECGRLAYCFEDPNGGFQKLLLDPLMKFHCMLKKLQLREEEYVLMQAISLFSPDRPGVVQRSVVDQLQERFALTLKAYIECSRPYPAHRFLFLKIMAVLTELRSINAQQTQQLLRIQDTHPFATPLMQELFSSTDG
How it was run: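 Cell-based rPXR activation assay: rPXR cells, 2,000 per well, rested 5hr at 37 C, then exposed to compounds in DMSO for 24 hr at 37 C. Luciferase activity read by One-Glo luminescence after 30 min at room temperature.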

[18] = biological target: Nuclear receptor subfamily 1 group I member 2 (Homo sapiens) (UniProt O75469); assay: Human pregnane X receptor (PXR) activation by small molecules, qHTS assay (AID 1346985); also: nearly all actives have a fitted effect of over 40% in size
How it was run: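 DPX-2 cells (HepG2 co-transfected with a PXR response element and a CYP3A4-promoter luciferase construct) were seeded at 2,000 per well, rested 5 hr at 37C, then exposed to DMSO-dissolved compounds for 24 hr. Activation was read as luciferase luminescence.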

[19] = biological target: Cytochrome P450 2D6 (Homo sapiens) (UniProt P10635); assay: Cytochrome P450 Family 2 Subfamily D Member 6 (CYP2D6) small molecule antagonists: luciferase reporter qHTS assay (AID 1671196); also: series mostly up to about 120 µM; nearly all actives have a fitted effect of over 50% in size
Sequence of Cytochrome P450 2D6 (Homo sapiens) (P10635 whole entry, looked up): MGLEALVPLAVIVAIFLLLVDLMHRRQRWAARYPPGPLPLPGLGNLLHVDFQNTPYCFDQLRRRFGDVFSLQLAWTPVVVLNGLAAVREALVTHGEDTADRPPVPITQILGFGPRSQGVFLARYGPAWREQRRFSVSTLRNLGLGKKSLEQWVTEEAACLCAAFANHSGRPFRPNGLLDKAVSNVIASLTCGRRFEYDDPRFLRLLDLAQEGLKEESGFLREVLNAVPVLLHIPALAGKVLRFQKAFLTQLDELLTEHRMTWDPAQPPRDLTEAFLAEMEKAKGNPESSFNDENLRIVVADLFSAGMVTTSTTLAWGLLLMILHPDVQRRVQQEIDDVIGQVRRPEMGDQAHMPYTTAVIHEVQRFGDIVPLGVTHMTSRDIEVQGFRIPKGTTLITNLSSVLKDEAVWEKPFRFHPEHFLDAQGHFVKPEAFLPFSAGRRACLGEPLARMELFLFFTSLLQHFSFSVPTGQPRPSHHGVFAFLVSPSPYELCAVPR
How it was run: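 Room-temperature luminescent CYP2D6 activity assay: compound preincubated 10 min with enzyme–substrate mix, NADPH-initiated reaction 1 h, detection reagent 20 min before reading.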

[20] = biological target: Cytochrome P450 2C19 (Homo sapiens) (UniProt P33261); assay: Cytochrome P450 Family 2 Subfamily C Member 19 (CYP2C19) small molecule antagonists: luciferase reporter qHTS assay (AID 1671197); also: nearly all actives have a fitted effect of over 65% in size; also: potency is read from the fitted curve at half-maximal effect
Sequence of Cytochrome P450 2C19 (Homo sapiens) (P33261 whole entry, looked up): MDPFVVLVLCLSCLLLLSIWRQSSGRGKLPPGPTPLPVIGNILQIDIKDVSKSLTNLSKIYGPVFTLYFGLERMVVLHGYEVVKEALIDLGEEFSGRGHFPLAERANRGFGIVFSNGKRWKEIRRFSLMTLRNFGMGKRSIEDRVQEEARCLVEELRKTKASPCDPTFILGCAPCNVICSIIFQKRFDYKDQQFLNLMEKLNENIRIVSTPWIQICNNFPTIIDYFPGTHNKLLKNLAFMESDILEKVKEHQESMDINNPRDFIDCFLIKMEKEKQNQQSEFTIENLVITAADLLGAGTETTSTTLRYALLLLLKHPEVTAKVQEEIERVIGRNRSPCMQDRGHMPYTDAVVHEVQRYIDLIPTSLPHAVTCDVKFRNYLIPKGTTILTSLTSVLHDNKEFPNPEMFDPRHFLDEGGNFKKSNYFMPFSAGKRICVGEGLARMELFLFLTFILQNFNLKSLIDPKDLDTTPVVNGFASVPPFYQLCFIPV
How it was run: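 Light output is proportional to CYP2C19 activity: proluciferin substrate is converted to luciferin, then detected by a luciferin detection reagent that also stops the 1 h, 37C NADPH-driven reaction. Ketoconazole serves as positive control.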
% is scaled to controls: 0 for no effect and ±100 for the full control effect.

CC(=O)OCC1=C(C(=O)O)N2C(=O)[C@@H](NC(=O)Cc3cccs3)[C@H]2SC1
inactive: Potency [1] | Potency [2] | Potency [3] | Potency [4] | Potency [5] | Potency [6] | Potency [7] | outcome [8] | Potency [9] | Potency [10] | Potency [11] | Potency [12] | Potency [13] | Potency [14] | Potency [15] | Potency [16] | max activation [17] -1.19% | Potency [18] | Potency [19] | Potency [20]

CCOc1ccccc1C(N)=O
20 µM (active) and inactive: Potency [20]
inactive and 26.6 µM (active): Potency [3]
inactive: Potency [1] | Potency [2] | Potency [4] | Potency [5] | Potency [6] | Potency [7] | outcome [8] | Potency [9] | Potency [10] | Potency [11] | Potency [12] | Potency [13] | Potency [14] | Potency [15] | Potency [16] | max activation [17] -0.87% | Potency [18] | Potency [19]

O=C(O)CCc1ccccc1
inactive: Potency [1] | Potency [2] | Potency [3] | Potency [4] | Potency [5] | Potency [6] | Potency [7] | outcome [8] | Potency [9] | Potency [10] | Potency [11] | Potency [12] | Potency [13] | Potency [14] | Potency [16] | Potency [19] | Potency [20]

CO[Si](OC)(OC)c1ccccc1
inactive: Potency [1] | Potency [2] | Potency [3] | Potency [4] | Potency [5] | Potency [6] | Potency [7] | Potency [9] | Potency [10] | Potency [11] | Potency [12] | Potency [13] | Potency [15] | Potency [16] | Potency [19] | Potency [20]

CC(C)(C)NC(=O)[C@@H]1CN(Cc2cccnc2)CCN1C[C@@H](O)C[C@@H](Cc1ccccc1)C(=O)N[C@H]1c2ccccc2C[C@H]1O
inactive: Potency [1] | Potency [2] | Potency [3] | Potency [4] | Potency [5] | Potency [6] | Potency [7] | outcome [8] | Potency [11] | Potency [12] | Potency [13] | Potency [14] | Potency [15] | max activation [17] 4.92%

CC(=O)N[C@@H](CS)C(=O)O
56.3 µM (active) and inactive: Potency [20]
inactive: Potency [1] | Potency [2] | Potency [3] | Potency [4] | Potency [5] | Potency [6] | Potency [7] | outcome [8] | Potency [11] | Potency [12] | Potency [13] | Potency [14] | Potency [15] | Potency [16] | max activation [17] -0.291% | Potency [18] | Potency [19]
